Among the data in PubChem BioAssay AID1445 (SRMLSC, 2008) are inhibition values, retold here.

The whole screen tested about 220,000 compounds, of which about 910 (0.41%) were called active. What follows is part of a selection rich in actives, with near analogues and random picks from the rest. Entries with a potency or affinity are not part of this list. A number with no mark means an inactive call.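 The calls were made as follows: active = primary inhibition above the hit cutoff, then over 50% inhibition at one or more dose response concentrations (cut at about 23% in these data, passing the limit was not always enough); inconclusive = conflicting primary data, or primary hits not chosen for dose response; inactive = low primary inhibition, or under 50% at every dose.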

This assay deals with Aminopeptidase N (Plasmodium falciparum (isolate 3D7)) (UniProt O96935). Description: P. falciparum M1AAP inhibitors, biochemical, fluorogenic H-Leu-NHMec substrate, 1536-well (AID 1445).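 Also: plate controls were DMSO full reaction for no effect and no enzyme background for full effect.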 The settings on record: recombinant M1AAP, H-Leu-NHMec fluorogenic kinetic assay; at 30 µM, hits give high values unless noted.
Chain of Aminopeptidase N (Plasmodium falciparum (isolate 3D7)) (O96935 whole entry, looked up): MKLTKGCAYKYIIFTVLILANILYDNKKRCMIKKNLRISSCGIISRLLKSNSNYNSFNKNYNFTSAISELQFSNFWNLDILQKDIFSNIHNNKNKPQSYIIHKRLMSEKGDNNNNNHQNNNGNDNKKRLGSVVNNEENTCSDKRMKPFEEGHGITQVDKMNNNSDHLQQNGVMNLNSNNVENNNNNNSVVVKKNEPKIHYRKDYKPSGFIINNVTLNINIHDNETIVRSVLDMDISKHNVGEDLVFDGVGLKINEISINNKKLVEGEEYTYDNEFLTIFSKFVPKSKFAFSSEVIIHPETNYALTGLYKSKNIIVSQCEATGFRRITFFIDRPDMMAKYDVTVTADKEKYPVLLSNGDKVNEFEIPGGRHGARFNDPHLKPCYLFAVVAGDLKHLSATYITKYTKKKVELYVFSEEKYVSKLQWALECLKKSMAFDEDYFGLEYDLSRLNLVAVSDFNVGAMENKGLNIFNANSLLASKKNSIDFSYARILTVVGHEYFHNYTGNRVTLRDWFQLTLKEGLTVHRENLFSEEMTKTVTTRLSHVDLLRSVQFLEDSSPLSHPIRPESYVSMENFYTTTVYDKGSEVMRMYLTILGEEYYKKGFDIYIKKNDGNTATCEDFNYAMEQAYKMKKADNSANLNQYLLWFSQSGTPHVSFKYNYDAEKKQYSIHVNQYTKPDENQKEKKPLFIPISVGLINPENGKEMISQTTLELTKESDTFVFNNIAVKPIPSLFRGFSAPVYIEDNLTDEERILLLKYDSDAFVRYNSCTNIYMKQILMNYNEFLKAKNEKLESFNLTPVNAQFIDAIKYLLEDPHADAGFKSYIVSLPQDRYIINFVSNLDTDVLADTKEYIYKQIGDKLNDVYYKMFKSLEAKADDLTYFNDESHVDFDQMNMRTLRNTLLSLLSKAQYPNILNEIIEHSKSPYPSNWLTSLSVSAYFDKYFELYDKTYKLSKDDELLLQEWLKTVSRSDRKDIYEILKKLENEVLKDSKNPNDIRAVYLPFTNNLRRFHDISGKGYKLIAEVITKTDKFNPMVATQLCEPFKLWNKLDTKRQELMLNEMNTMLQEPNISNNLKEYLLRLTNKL
As usually defined, the inhibition is the relative decrease from the control value, in per cent. Take `O=C(NCCc1c[nH]c2ccccc12)C(=O)NCC1OCCCN1S(=O)(=O)c1ccc(F)cc1` (stereo not drawn): the inhibition is 4.14%.

Take `CCCn1c(SCC(=O)Nc2cccc(S(=O)(=O)N(C)C)c2)nc2ccccc2c1=O`: the inhibition was 6.03%.

Take `Nc1cc(-c2ccccc2)nn1Cc1ccccc1`: the inhibition was 34.3%.

With `COc1ccc(C2CC(c3ccccc3)=NN2c2ccc(S(N)(=O)=O)cc2)cc1` (stereo not drawn), the inhibition is 22.3%.

For `CCOC(=O)Cn1nc(C)c(NC(=O)COc2ccccc2[N+](=O)[O-])c1C`, the inhibition is 0.47%.

In the case of `COCCNC(=O)COc1ccccc1Cl`, the inhibition is 17.4%.

As for `Cc1cc(SCC(=O)N/N=C/c2ccc(O)c(O)c2)c(C)cc1Br`, the inhibition was -0.74%.

On to `Cc1ccc(C(=O)c2cc3c(cc2[N+](=O)[O-])OCCO3)cc1`, for which the inhibition was 1.34%.

Turning to `CN1CCN(C(=O)c2cc(Cl)ccc2Cl)CC1`, the inhibition is 8.9%.

In the case of `C/C(=N\NC(=O)CCn1nnc2ccccc21)c1cccs1`, the inhibition was 0%.

With `O=C(COc1cccc2cccnc12)Nc1ccccc1`, the inhibition is -0.06%.

With `Cn1cnc2c(N/N=C/c3cccs3)ncnc21`, the inhibition was 7.29%.

In the case of `Cc1ccc(NC(=O)N2CCC(C(=O)NCc3ccccc3)CC2)cc1`, the inhibition is 26.3% (active).

As for `COC(=O)c1ccc(-n2nnnc2SC)cc1`, the inhibition is 26.3% (active).

Consider `O=C(c1ccccc1F)N1CCN=C1c1ccccc1`, for which the inhibition was 6.9%.

Consider `COC(=O)CCP(=O)(O)Cc1ccccc1CP(=O)(O)CCC(=O)OC`, for which the inhibition was 25.9% (active).

For the molecule `c1coc(-c2nc3nc4ccccc4nc3n2CC2CCCO2)c1` (stereo not drawn), the inhibition is 26% (active).

Regarding `CCC(=O)N(Cc1ccco1)C1CC(=O)N(c2ccccc2)C1=O` (stereo not drawn), the inhibition is 0.67%.

For the molecule `O=C(NN1C(=O)/C(=C/C=C/c2ccco2)SC1=S)c1ccncc1`, the inhibition is 17.5%.

Consider `CCOC(=O)c1ccccc1NC(=O)Cn1c(-c2nonc2N)nc2ccccc21`, for which the inhibition is -0.93%.

On to `COc1ccc(-n2ncc(N(C)n3cccc3)c(Cl)c2=O)cc1`, for which the inhibition was 4.45%.

Turning to `COc1ccc2cc3cc(C(=O)NCCN4CCN(c5ccccc5F)CC4)oc3nc2c1`, the inhibition is -0.03%.

Take `Cc1ccc(N2C(=S)NC3c4ccccc4OC2(C)C3C(=O)N(C)C)cc1` (stereo not drawn): the inhibition was 2.84%.

In the case of `N#Cc1cc2c(nc1SCc1ccccc1)CCC2`, the inhibition is -3.56%.

Regarding `NC(=NCCc1c[nH]c2ccccc12)NC(=O)c1ccc(Cl)cc1`, the inhibition was 2.62%.

As to `CCOC(=O)CSc1nnc(Cc2ccccc2)n1CC1CCCO1` (stereo not drawn), the inhibition is 4.73%.

Turning to `Cc1ccc(-c2[nH]ncc2/C=C(\C#N)C(=O)NC2CCCCC2)cc1`, the inhibition is 24.9% (active).

Regarding `CSc1ncc(Cl)c(C(=O)Nc2cccc(C)c2)n1`, the inhibition is 6.29%.

In the case of `COc1cc(C=O)ccc1OCC(=O)N1CCCC1`, the inhibition was -0.53%.

As for `CCOP(=O)(OCC)c1nc(Cc2ccccc2)oc1NCc1ccccc1`, the inhibition is 1.14%.

As for `O=C(NC1CCCC1)C(c1ccncc1)N(Cc1cccs1)C(=O)c1csnn1` (stereo not drawn), the inhibition is 24.6% (active).

For `O=C(Cn1cc(C(F)(F)F)cc(Cl)c1=O)Nc1cc(S(=O)(=O)N2CCOCC2)ccc1Cl`, the inhibition was 7.22%.

As for `CCNC(=S)NNC(=O)c1ccncc1`, the inhibition is 0.26%.

In the case of `C=CCOC(=O)c1[nH]c2c(c1C)C(=O)CC(c1ccco1)C2` (stereo not drawn), the inhibition is 9.27%.

For the molecule `O=C(Cn1cnc([N+](=O)[O-])n1)N/N=C/c1ccc(O)cc1O`, the inhibition was 2.52%.

As to `Cc1nn2c(=O)c(NC(=O)c3ccc(F)cc3)cnc2s1`, the inhibition was 6.66%.

Take `CCOC(=O)c1cc2c(=O)[nH]ccc2nc1C(F)(F)F`: the inhibition was 5.5%.

In the case of `CCCOc1ccc(C(C)=O)cc1CSCCC#N`, the inhibition is 11.4%.

Consider `CCOC(=O)CSCC(=O)Nc1nnc(-c2cccc([N+](=O)[O-])c2)s1`, for which the inhibition was 2.17%.

Turning to `COc1ccc(S(=O)(=O)Nc2cc(Cl)ccc2OC)cc1`, the inhibition is 4.45%.

On to `N=C1S/C(=C\c2ccco2)C(=O)N1c1ccc2c(c1)OCO2`, for which the inhibition was 10%.

With `N/C(=N\OC(=O)CCn1cccc(C(F)(F)F)c1=O)c1ccc(Cl)cc1`, the inhibition was -1.85%.

In the case of `CC(c1ccccc1)C1CC(=O)N(C2CCCCC2)C1=O` (stereo not drawn), the inhibition is -0.34%.

As for `COc1nc(Nc2ccc([N+](=O)[O-])cc2)nc(NC2CCCCC2)n1`, the inhibition was 8.38%.

As to `Cc1cc(C)nc(N2CCC(C(=O)NCCc3ccc(F)cc3)CC2)n1`, the inhibition was 3.16%.

`CCOC(=O)C(Cc1c[nH]c2ccccc12)NC(=O)c1ccco1` (stereo not drawn): the inhibition is -3.49%.

`Cc1ccc(O)c(-c2cc(C(=O)Nc3ccc(S(=O)(=O)Nc4nccc(C)n4)cc3)[nH]n2)c1`: the inhibition is 5.6%.

Turning to `Cc1cc(NS(=O)(=O)c2ccc(Nc3nc(-c4sc(N)nc4C)cs3)cc2)no1`, the inhibition was 17.9%.

With `COc1ccc(C(=O)c2c(C)oc3ccc(O)c(CN4CCOCC4)c23)cc1`, the inhibition is 1.06%.

Regarding `CCOc1ccc(C(=O)N[C@H](C(=O)Nc2ccc(OC)c(S(=O)(=O)N3CCOCC3)c2)C(C)C)cc1`, the inhibition was 2.14%.

As to `Nc1nc(SCC(=O)Nc2cc(-c3ccccc3)nn2-c2ccccc2)n[nH]1`, the inhibition was 26.4% (active).

For the molecule `Cc1cc(C(=O)Nc2sc3c(c2C#N)CCC3)no1`, the inhibition was 23.7% (active).

In the case of `Cc1nc(/C(=N/O)C(N)=O)cs1`, the inhibition is 3.08%.

On to `COc1cc(-c2cc(=O)c3c(O)cc(O)cc3o2)ccc1O`, for which the inhibition is 12.4%.

`Cc1nnc(-n2ncc(C#N)c2N)c2nn(-c3cccc(Cl)c3)c(C)c12`: the inhibition was 0.94%.

Regarding `O=c1[nH]c(Cc2ccccc2Cl)nc2ccccc12`, the inhibition was -2.4%.

`CC1=CC(c2ccc(Cl)cc2)n2nc(N3C(=O)CCC3=O)nc2N1` (stereo not drawn): the inhibition is 14.2%.

As to `Cc1ccc(-c2nc(CN3CCN(c4cnccn4)CC3)c(C)o2)o1`, the inhibition is 5.52%.

For the molecule `CC(NC(=O)CN(C1CCCCC1)S(C)(=O)=O)c1ccccc1` (stereo not drawn), the inhibition is 2.9%.

As to `O=C1/C(=C/c2cccs2)SC(=S)N1c1ccccc1`, the inhibition was 5.36%.

As to `CC(C)C(=O)N(c1cc2sc(=O)oc2c2ccccc12)S(=O)(=O)c1cccs1`, the inhibition was 23.3% (active).

For the molecule `O=C1CC(c2ccccc2F)c2c(c3ccccc3[nH]c2=O)O1` (stereo not drawn), the inhibition was 0.7%.

`CCOc1cc(C2C3=C(CC(C)(C)CC3=O)OC3=C2C(=O)CC(C)(C)C3)cc([N+](=O)[O-])c1O`: the inhibition was 14.2%.

Turning to `COc1cc(C=C2C(=O)c3ccccc3C2=O)ccc1O`, the inhibition is 12.8%.

Turning to `Cc1cc(C)cc(N(C(=O)c2nsc(Cl)c2Cl)C(C(=O)NC2CCCC2)c2ccc(O)cc2)c1` (stereo not drawn), the inhibition is -3.07%.

Turning to `COc1ccc(NC(=O)Nc2ccccc2)cc1S(=O)(=O)N1CCCCC1`, the inhibition is -0.57%.

On to `CCOC(=O)C1=C(O)/C(=C/c2ccc(-c3ccccc3C(=O)O)o2)SC1=Nc1ccc(OC)cc1`, for which the inhibition was 26.2% (active).

`COc1cccc(NC(=O)C(Sc2nnc(-c3ccncc3)n2-c2ccc(Cl)cc2)c2ccccc2)c1` (stereo not drawn): the inhibition was -1.95%.

With `Cc1ccc(C(=O)NCC(=O)OCC(=O)c2c(N)n(C)c(=O)n(C)c2=O)s1`, the inhibition was 5.58%.

With `O=C(O)CC(NC(=O)C(c1ccccc1)c1ccccc1)c1ccc(F)cc1` (stereo not drawn), the inhibition is -1.82%.

As for `O=C(CCCc1nc2ccccc2s1)NNC(=O)CCN1CCN(Cc2ccccc2)CC1`, the inhibition is 2.9%.

Take `CC1CCC(NC(=O)C2CCN(S(=O)(=O)c3ccc4nc5c(c(C(=O)O)c4c3)CC(C)CC5)CC2)CC1` (stereo not drawn): the inhibition is 7.59%.

Take `CC1(C)NC(=O)N(CCCCOc2ccccc2[N+](=O)[O-])C1=O`: the inhibition was 1.49%.

On to `CC(=O)Cc1nsc(NC(=O)c2ccc(COc3ccccc3)o2)n1`, for which the inhibition is 26.3% (active).

With `COc1ccc(S(=O)(=O)N2CCC(NC(=O)C(Cc3cccc(OC)c3OC)NC(C)=O)CC2)cc1` (stereo not drawn), the inhibition was 12.2%.

Regarding `CC1(C)CC(=O)C2=C(C1)Nc1ccccc1NC2c1ccccn1` (stereo not drawn), the inhibition is 8.61%.

`NC(=O)CC(NC(=O)Cc1ccc(Br)cc1)c1ccc(N2CCN(c3ccccc3)CC2)c([N+](=O)[O-])c1` (stereo not drawn): the inhibition is 7.14%.

Take `Cc1cccc(NC(=O)c2ccccc2OCC(=O)c2ccc(F)cc2)c1`: the inhibition is 3.15%.

Turning to `Cn1c(C(=O)N2CCCC(C(=O)NCc3ccc4c(c3)OCO4)C2)cc2sccc21` (stereo not drawn), the inhibition is 5.35%.

On to `N=c1c(C(=O)NCc2ccc(F)cc2)cc2c(=O)n3ccccc3nc2n1CCCN1CCOCC1`, for which the inhibition was 5.69%.

Turning to `COc1ccc2[nH]c(=O)c(CN(C3CCCCC3)C(c3nnnn3Cc3ccco3)C(C)C)cc2c1` (stereo not drawn), the inhibition was 23.7% (active).

Take `COC(=O)[C@H](C)NC(=O)NC(C)CCc1ccccc1` (stereo partly drawn): the inhibition is 13.4%.

Consider `Cc1cc(C)n2cc(CSc3ccc(Br)cc3)nc2n1`, for which the inhibition is -0.36%.

Regarding `FC(F)(F)c1cccc(OCCN2CCN(Cc3ccccc3)CC2)c1`, the inhibition is -0.96%.

Turning to `CCCCc1[nH]c(=O)c(C#N)c2c1CSC(C)(C)C2`, the inhibition is 23.7% (active).

Take `CC1CCCCN1C(=S)NC(=O)c1cccs1` (stereo not drawn): the inhibition was 13.7%.

As for `COC(=O)c1c(C)oc(C)c1S(=O)(=O)N1CCCCC1`, the inhibition was 0.96%.

As to `O=C(CCc1ccc(S(=O)(=O)NCc2ccccc2)cc1)NCc1cccnc1`, the inhibition was 6.09%.

Turning to `O=c1oc2ccccc2nc1/C=C(O)/C=C\c1ccccc1`, the inhibition is 5.28%.

Regarding `CC(C)C[C@H](NC(=O)c1nc[nH]c1C(=O)N[C@@H](CC(C)C)C(=O)OC(C)(C)C)C(=O)OC(C)(C)C`, the inhibition was -5.44%.

Consider `CCOc1ccc(S(=O)(=O)Nc2ccc(C(=O)NN)cc2)cc1`, for which the inhibition was 4.26%.

With `Cc1cnc(NC(=O)CSc2nnc(C)n2N)s1`, the inhibition is 2.39%.

Regarding `CCNC(=S)N(CCc1ccc(S(N)(=O)=O)cc1)C1CC(=O)N(c2ccccc2)C1=O` (stereo not drawn), the inhibition was 2.82%.
